Compounds with a hit are over-represented: about 3.6% of the library has one in this group of screens.
TDP43 rescue: rescues yeast growth from TDP-43 toxicity | TDP-43 expressing yeast growth rescue, BacTiter-Glo, 24 h | Potency, µM (doses to about 46.1 µM), without a hit: at the top dose growth rescue (activation), most hits filed as activators | 410,000 compounds, 1.8% hits | AID 652104; note: % of control where 0% means no effect; nearly all actives have a fitted effect of over 50% in size
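Readout is BacTiter-Glo luminescence of cell growth, so inhibitors register as activators. TDP-43-expressing yeast at OD600=0.02 in galactose medium, after raffinose pregrowth to mid-log, were incubated with compound for 24 hr at 30 deg C.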
aSyn yeast inh: inhibitors of alpha-synuclein toxicity in yeast; Potency, µM (series often up to 46.1 µM), for inactives: at the highest dose growth rescue (activation), most hits filed as activators; Yeast expressing alpha-synuclein, growth rescue, BacTiter-Glo, 24 h; 370,000 compounds, 0.14% hits; note: % of control where 0% means no effect; nearly all actives have a fitted effect of over 65% in size
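Galactose-induced alpha-syn yeast (OD600=0.02, raffinose-pregrown) + pinned cpd, 24 hr, 30 deg C; growth by BacTiter-Glo luminescence. Growth restoration scores as activation.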
MmCpn inh: blocks the Methanococcus maripaludis chaperonin Mm-Cpn; 330,000 compounds, 0.031% hits; Potency, µM (series often up to 76.9 µM), for the others: top-dose activity, negative = inhibition, hits mostly inhibitors; purified Mm-Cpn ATPase, ADP Transcreener TR-FRET; AID 504842; note: % is set by controls: 0 for no effect and ±100 for the full control effect; nearly all actives have a fitted effect of over 80% in size
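Compound-treated chaperonin, 25 nM final, turns over 10 uM ATP at 37°C for 30 min following a 10 min preincubation; ADP generated competes with ADP-d2 for Eu-cryptate antibody, lowering FRET.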
Abeta rescue: restores growth of yeast expressing A-beta42 peptide; AID 1347071; yeast expressing A-beta42, growth rescue, OD600, 48 h; response scale: 0% DMSO, 100% iron-clioquinol control; 410,000 compounds, 0.063% hits; Potency, µM (series often up to 46.1 µM), most hits filed as activators; note: nearly all actives have a fitted effect of over 55% in size
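Growth rescue measured by 600 nm absorbance after 48 h yeast culture at 30 C with compound. Values normalized between DMSO and an equimolar ferric chloride plus clioquinol control.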
ClpP mod: qHTS Assay for Activators of ClpP. purified B. subtilis ClpP, FRET peptide cleavage, 20 min. Potency, µM (series often up to 57.5 µM), for the others: top-dose activity change, negative = active. 340,000 compounds, 1.9% hits. AID 651965, 2013; active = well fitted falling curve with a large enough effect; inconclusive = small, poorly fitted or top-dose-only effect; inactive = no such curve, though single readings can be large or run the other way; note: the source files actives as falling curves though it sought activators and does not explain the sign; nearly all actives have a fitted effect of over 65% in size
Target sequence (P80244 whole entry, looked up): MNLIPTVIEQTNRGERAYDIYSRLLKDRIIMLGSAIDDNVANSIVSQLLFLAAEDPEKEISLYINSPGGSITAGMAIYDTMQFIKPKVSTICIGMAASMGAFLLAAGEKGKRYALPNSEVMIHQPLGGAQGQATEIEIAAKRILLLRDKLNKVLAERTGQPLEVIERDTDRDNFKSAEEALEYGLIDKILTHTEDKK
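Purified B. subtilis ClpP, 10 microg/mL final in Tris/HCl pH8 with KCl, BSA, glycerol and Tween-20, cleaved an Abz/nitrotyrosine-quenched decapeptide. Fluorescence (ex 320, em 430) was read at 0 and 20 min at room temperature. Delta was normalized to 5.8 microM ADEP and DMSO/no-enzyme controls.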
FUS suppressor: rescues growth of FUS-expressing yeast; S. cerevisiae FUS-expressing, growth rescue, OD600, 24 h; AID 1347120; 390,000 compounds, 0.24% hits; Potency, µM (top dose mostly 76.6 µM), hits mostly activators;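 note: plate controls were DMSO vehicle for no effect and reference control for full effect; nearly all actives have a fitted effect of over 55% in size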
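FUS-expressing yeast, raffinose-pregrown, induced in 2% galactose minimal medium at OD 0.005; compounds in a dilution series, 24hr at 30C. Growth restoration read as absorbance at 600 nm. CP55940 positive control, DMSO negative.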
Active calls of the source: *; i = inactive; ? = inconclusive; · = not tested or not shown; [ ] = dose if it differs, or a comment. Unless noted, calls come from the whole dose curve; as a rule, active = well fitted curve in the direction sought with a large enough effect; inconclusive = small, poorly fitted or top-dose-only effect, or another doubt; inactive = no such curve, though single readings can be large; an effect the other way counts as inactive or inconclusive. Potency is the fitted concentration of half-maximal effect.

SMILES | TDP43 rescue | aSyn yeast inh | MmCpn inh | Abeta rescue | ClpP mod | FUS suppressor
Cc1nc2sc(C(=O)NCc3nccs3)c(N)c2c(C)c1Cl | · | · | · | · | · | i
CC1CCCN(C(=O)COC(=O)Cc2c[nH]c3ccccc23)C1 (centres undefined) | 6% | 6% | 2% | i | -3% | i
COc1ccc(CCC(=O)NCCc2csc(-c3ccc(F)cc3)n2)cc1 | ? | · | · | i | -4% | i
O=C(CN(Cc1ccccc1)S(=O)(=O)c1ccc(Br)cc1)NCC1CCCO1 (centres undefined) | 22% | 1% | -1% | i | 25µM* | i
COCCCNC(=S)Nc1cc2oc3ccccc3c2cc1OC | ? | -9% | -2% | ? | -24% | i
Cc1cc(-n2c(C)nc3ccccc3c2=O)ccc1NC(=O)C(F)(F)F | 16% | · | · | i | -1% | i
N#Cc1c(N)oc(-c2ccc3c(c2)OCO3)c1-c1ccc2c(c1)OCO2 | -2% | 5% | 0% | i | 14µM* | ·
CC(C)(Oc1ccc(Cl)cc1)C(=O)NC1CCCCC1 | 8% | 14% | -1% | i | 20µM* | i
Cc1nc2ccc(S(=O)(=O)CCC(=O)Nc3ccc(C(C)C)cc3)cc2s1 | 21% | · | · | i | 0% | i
COc1ccccc1Nc1nc(-c2cccc([N+](=O)[O-])c2)cs1 | 22µM* | -20% | -1% | i | 0% | i
O=C(Nc1nnc(-c2ccc(F)cc2)o1)c1cccc([N+](=O)[O-])c1 | 11µM* | ? | 1% | ? | · | i
O=c1[nH]c2cc(Cl)ccc2c(O)c1-c1cccc(Oc2ccccc2)c1 | 24% | 3% | · | i | -17% | i
COc1cc(OC)c(OC)cc1/C=N/NC(=O)CC1C(=O)NN=C1C (centres undefined) | 3% | 3% | 1% | i | 28µM* | i
CC(C)Oc1ccc(CN2CCc3nc(Nc4ccc5c(c4)OCCO5)ncc3C2)cc1 | 0% | · | · | i | -9% | i
COc1cccc(-c2nnc(NC(=O)c3cccc(F)c3)o2)c1 | ? | 13% | 2% | i | 2% | i
CCCCN(C)CCCNC(=O)c1cc(-c2ccc(Br)s2)nc2ccccc12 | ? | · | · | i | 4% | i
O=C(CNC(=O)C1CCCCC1)OCc1cc(=O)oc2ccc3ccccc3c12 | 17% | -10% | 0% | i | 25µM* | i
Cn1c(/C=N/O)nc2ccccc21 | 4% | 4% | -2% | i | 4% | i
CC(C)(C)C(c1nc2ccccc2[nH]1)n1c(-c2cccc(S(C)(=O)=O)c2)nc2ccccc21 (centres undefined) | 8% | 3% | · | i | 5% | i
Cc1ccccc1Cn1c(Oc2ccccc2F)nc2c1c(=O)n(C)c(=O)n2C | -18% | · | · | i | 0% | i
CC(=O)N1CCc2cc(CNC(=O)Nc3ccc(Br)c(C)c3)ccc21 | 15% | · | · | i | 1% | i
O=C(O)c1ccc2c(c1)C(=O)N([C@H](Cc1ccc(C(F)(F)F)cc1)C(=O)O)C2=O | · | · | -1% | · | · | ·
COc1ccc(/C=C/c2ccnc3ccccc23)cc1 | · | -4% | · | · | -12% | ·
Cc1cc(C(=O)Cn2nc(C(=O)O)c3ccccc3c2=O)c(C)n1-c1ccc(OC(F)F)cc1 | 30% | 0% | -7% | i | 0% | ?
CCCn1c(=S)[nH]c2cc(Cl)ccc21 | ? | -6% | 0% | ? | 0% | i
COc1ccc2c(C)c(CCC(=O)NCCc3ccc(Cl)cc3)c(=O)oc2c1 | 22µM* | · | · | i | 4% | i
COc1ccc(-c2cc(-c3ccccc3)c(C#N)c(S(C)=O)n2)cc1 (centres undefined) | 18µM* | 6% | -16% | i | ? | i

Bioassay records (PubChem)
